Results filed as inconclusive are left out. Activity calls are given as the source filed them. The calls were made as follows, unless noted: active = hit-call score of the fitted dose curve at least 0.9, where 1 is the maximum; inconclusive = response in the unintended direction; inactive = score below 0.9.

14 compounds from PubChem BioAssay (EPA / NIEHS) can be followed below.

The target in assay [1] is Cellular tumor antigen p53 (Homo sapiens) (UniProt P04637). In words: TOX21_p53_BLA_p2_ratio: Tox21 HCT-116 p53 Agonism Beta-lactamase Assay, Ratio, Phase 2 (AID 2283592). The method in brief: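 Ratio endpoint: beta-lactamase cleavage of CCF4-AM, blue (460 nm) over green (530 nm). HCT116 reporter line; 16 h treatment, 37C; substrate 2 h RT.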
Sequence of Cellular tumor antigen p53 (Homo sapiens) (P04637 whole entry, looked up): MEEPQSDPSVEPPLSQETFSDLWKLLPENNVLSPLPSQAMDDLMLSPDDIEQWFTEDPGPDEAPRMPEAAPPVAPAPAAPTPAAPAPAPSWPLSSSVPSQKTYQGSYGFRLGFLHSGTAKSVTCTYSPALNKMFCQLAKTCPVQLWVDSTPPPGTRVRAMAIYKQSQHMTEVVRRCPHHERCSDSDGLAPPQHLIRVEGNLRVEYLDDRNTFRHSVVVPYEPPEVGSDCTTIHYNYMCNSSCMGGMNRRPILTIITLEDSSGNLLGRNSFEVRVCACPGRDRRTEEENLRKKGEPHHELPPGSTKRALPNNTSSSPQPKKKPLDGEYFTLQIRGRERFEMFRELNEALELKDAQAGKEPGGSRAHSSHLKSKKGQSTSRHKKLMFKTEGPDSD
Assay [2] can be described thus: TOX21_p53_BLA_p3_viability: Viability Assessment in the Tox21 HCT-116 p53 Agonism Beta-lactamase Assay, Phase 3 (AID 2283593).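 Also: cells exposed to compound for 16 h before reading.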 In a few lines: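 Cellular ATP was quantified by CellTiter-Glo luminescence, read after 30 min at room temperature. Beforehand, HCT116 cells (4000/well) received compound 5 h post-seeding, 217-fold diluted from DMSO, then incubated 16 h at 37C.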

A short description of assay [3]: TOX21_p53_BLA_p4_viability: Viability Assessment in the Tox21 HCT-116 p53 Agonism Beta-lactamase Assay, Phase 4 (AID 2283597).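 Also: hits lower the luminescence signal meaning cytotoxicity.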 The method in brief: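 Cytotoxicity was inferred from loss of CellTiter-Glo luminescence. HCT116 cells had been dosed with compounds after 5 h plating, incubated 16 h at 37C and 5% CO2, and exposed to the CCF4-AM substrate for 2 h.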
Assay [4] has as its target Cellular tumor antigen p53 (Homo sapiens) (UniProt P04637). In words: TOX21_p53_BLA_p5_ratio: Tox21 HCT-116 p53 Agonism Beta-lactamase Assay, Ratio, Phase 5 (AID 2283599). The method in brief:
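Beta-lactamase reporter ratio (blue 460 nm over green 530 nm, 405 nm excitation) after 2 h CCF4-AM loading, in HCT-116 cells exposed 16 h at 37 C to compounds pinned at 217-fold dilution. Increases relative to DMSO baseline scored.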

For assay [5] the target is unchanged. In words: TOX21_p53_BLA_p4_ratio: Tox21 HCT-116 p53 Agonism Beta-lactamase Assay, Ratio, Phase 4 (AID 2283601). In a few lines: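 Signal is the blue/green (460nm/530nm) ratio of cleaved versus uncleaved CCF4-AM substrate, read after 2 h substrate loading. Cells were HCT116 carrying the p53-responsive beta-lactamase reporter, dosed 16 h at 37C, 5% CO2; CellTiter-Glo measured in parallel.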

Assay [6] can be described thus: CCTE_Harrill_HTTr_Viability_MCF7: CCTE's 6-hour Cell Viability Assessment for the High-Throughput Transcriptomics (HTTr) Platform, in MCF-7 cells cultured in DMEM + 10% fetal bovine serum, Harrill Lab (AID 2284010; active = hit-call score of the fitted dose curve at least 0.9, where 1 is the maximum; inactive = score below 0.9). In a few lines: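 Eight-point concentration series, six-hour exposure. Propidium iodide exclusion imaged to assess membrane integrity as a cytotoxicity readout; bidirectional fitting was done with DMSO as negative control and activity baseline.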

Assay [7] in a line: CCTE_Harrill_HTTr_Apoptosis_MCF7: CCTE's 6-hour Apoptosis Assessment for the High-Throughput Transcriptomics (HTTr) Platform, in MCF-7 cells cultured in DMEM + 10% fetal bovine serum, Harrill Lab (AID 2284011; active = hit-call score of the fitted dose curve at least 0.9, where 1 is the maximum; inactive = score below 0.9). In a few lines: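 MCF-7 cells in DMEM + 10% fetal bovine serum were exposed to chemicals for 6 hours over an eight-point dilution series. Caspase-3/7 activation was imaged by high content imaging with CellEvent Caspase 3/7 Green; bidirectional fitting used DMSO as baseline.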

Assay [8] is described as follows: CCTE_Harrill_HTTr_CellCount_MCF7: CCTE's Cell Proliferation Assessment for the High-Throughput Transcriptomics (HTTr) Platform, Harrill Lab (AID 2284012).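 Also: intended direction is loss of nuclei count meaning fewer cells.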 In a few lines: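 For this full-screen endpoint, MCF-7 cultures received eight compound dilutions for six hours. Well nuclei counts from Hoechst imaging were analyzed relative to DMSO.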
Assay [9] can be described thus: TOX21_p53_BLA_p5_viability: Viability Assessment in the Tox21 HCT-116 p53 Agonism Beta-lactamase Assay, Phase 5 (AID 2283600). In a few lines:
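Luciferase-coupled ATP quantitation of cells treated for 16 h (37C, 5% CO2) with test chemicals delivered in DMSO via a 217-fold dilution; 4000 cells/well; reagent incubated 30 min at room temperature before luminescence reading.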

The target of assay [10] is Cellular tumor antigen p53 (Homo sapiens) (UniProt P04637). Kind of assay: TOX21_p53_BLA_p3_ratio: Tox21 HCT-116 p53 Agonism Beta-lactamase Assay, Ratio, Phase 3 (AID 2283596). The method in brief: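 Cells were seeded at 4000/well, rested 5 h at 37C, then dosed with DMSO compound solutions (217-fold dilution) for 16 h. CCF4-AM substrate was loaded for 2 h at room temperature, and the 460/530 nm emission ratio was fitted for gain of signal versus DMSO.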

In assay [11] the target is PGR (gene 5241) (UniProt P06401). Kind of assay: TOX21_PR_BLA_Followup_Antagonist_ratio: Tox21 HEK293 Progesterone Receptor (PR) Antagonism Beta-lactamase Follow-Up Assay, Ratio (AID 2283934).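 Also: PR-UAS-bla HEK293T cells stimulated with 1 nM R5020 agonist for 16 hr.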 The method in brief:
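Measured in PR-UAS-bla HEK293T cells co-treated with compound and 1 nM promegestone for 16 hr; beta-lactamase ratio read after 2 h FRET substrate loading, with parallel CellTiter-Glo cytotoxicity.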

Assay [12] in a line: TOX21_PR_BLA_Followup_Agonist_viability: Viability Assessment in the Tox21 HEK293 Progesterone Receptor (PR) Agonism Beta-lactamase Follow-Up Assay (AID 2283935).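 Also: signal loss means lower viability so actives are cytotoxic.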 In a few lines:
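Viability is read as CellTiter-Glo luminescence, where loss of signal indicates cytotoxicity. The cells are PR-UAS-bla HEK293T given compounds for 16 hr at 37C and 5% CO2, in the same wells used for the bla readout.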

For assay [13], the target named is PGR (gene 5241) (UniProt P06401). In words: TOX21_PR_LUC_Followup_Agonist: Tox21 HEK293 Progesterone Receptor (PR) Agonism Luciferase Follow-Up Assay (AID 2283937; active = hit-call score of the fitted dose curve at least 0.9, where 1 is the maximum; inactive = score below 0.9). In a few lines:
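In HEK293 cells stably expressing PR-A with a luciferase reporter, compounds were incubated 16 h at 37C, and induced luminescence was quantified with ONE-Glo, multiplexed with cell viability.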

The target is the same in assay [14]. Kind of assay: TOX21_PR_LUC_Followup_Antagonist: Tox21 HEK293 Progesterone Receptor (PR) Antagonism Luciferase Follow-Up Assay (AID 2283938).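 Also: curve fitted upward as signal gain over DMSO baseline despite antagonist label.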 The method in brief: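 HEK293-PR-A-luc cells were precultured 5 days in medium with 10% charcoal-stripped FBS, seeded 3,000/well, then exposed to compounds in DMSO for 16 h at 37C. Luciferase was read by ONE-Glo luminescence after 30 min at room temperature.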

The nature of assay [15]: TOX21_PR_LUC_Followup_Agonist_viability: Viability Assessment in the Tox21 HEK293 Progesterone Receptor (PR) Agonism Luciferase Follow-Up Assay (AID 2283941).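 Also: loss of signal means cytotoxicity so actives lower viability.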 In a few lines: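 Seeding: HEK293-PR-A-luc, 3,000 cells/well, 5 h at 37C. Treatment: compound in DMSO, 16 h, 37C. Read: CellTiter-Glo ATP luminescence, signal loss taken as lower viability.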

Sequence of PGR (gene 5241) (P06401 whole entry, looked up): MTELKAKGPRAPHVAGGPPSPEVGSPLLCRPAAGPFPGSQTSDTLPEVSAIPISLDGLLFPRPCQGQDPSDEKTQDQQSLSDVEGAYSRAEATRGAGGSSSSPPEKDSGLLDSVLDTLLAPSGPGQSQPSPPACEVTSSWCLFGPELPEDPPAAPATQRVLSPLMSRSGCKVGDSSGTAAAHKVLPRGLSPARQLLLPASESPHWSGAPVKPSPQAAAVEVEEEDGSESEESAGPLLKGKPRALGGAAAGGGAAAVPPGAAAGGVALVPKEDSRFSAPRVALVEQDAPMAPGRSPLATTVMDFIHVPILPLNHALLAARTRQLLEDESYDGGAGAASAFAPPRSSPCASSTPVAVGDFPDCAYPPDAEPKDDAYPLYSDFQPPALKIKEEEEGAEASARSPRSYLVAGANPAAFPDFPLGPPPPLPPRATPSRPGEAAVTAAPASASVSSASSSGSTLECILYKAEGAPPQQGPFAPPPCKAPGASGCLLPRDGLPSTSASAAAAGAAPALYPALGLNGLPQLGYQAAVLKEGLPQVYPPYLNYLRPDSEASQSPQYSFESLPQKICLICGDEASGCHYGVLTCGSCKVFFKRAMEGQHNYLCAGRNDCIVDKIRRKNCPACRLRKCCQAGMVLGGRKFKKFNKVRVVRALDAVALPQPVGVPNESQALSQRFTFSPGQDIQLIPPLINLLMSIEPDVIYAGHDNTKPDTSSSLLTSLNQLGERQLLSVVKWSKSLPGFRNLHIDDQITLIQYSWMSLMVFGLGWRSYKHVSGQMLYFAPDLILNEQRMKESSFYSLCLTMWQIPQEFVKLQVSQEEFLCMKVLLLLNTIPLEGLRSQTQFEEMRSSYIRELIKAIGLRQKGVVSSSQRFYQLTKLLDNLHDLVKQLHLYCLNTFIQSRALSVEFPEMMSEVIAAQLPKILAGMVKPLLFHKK

Consider `CCc1ccccc1CC`, for which the outcome in assay [1], in assay [2], in [3], in assay [4], in [5] and in assay [6] was inactive. Also, the result in assay [7] and in [8] was inactive.

As for `CC(C)CN(C[C@@H](O)[C@H](Cc1ccccc1)NC(=O)O[C@H]1CO[C@H]2OCC[C@H]21)S(=O)(=O)c1ccc(N)cc1`, the result in [1], in assay [2], in [3], in assay [4], in [9] and in [5] was inactive.

Take `CC(=O)N[C@@H](CCC(N)=O)C(=O)O`: the result in assay [1], in assay [2], in assay [3], in assay [4] and in assay [9] was inactive.

For the compound `CC1(C)C(\C=C/C=C\C=C/C=C2/N(CCCCS(=O)(=O)O)c3ccc4ccccc4c3C2(C)C)=[N+](CCCCS(=O)(=O)[O-])c2ccc3ccccc3c21`, the result in assay [1], in assay [2], in [3], in assay [4], in [9] and in assay [5] was inactive.

Take `CC1=CC(=O)CC(C)(C)C1(O)/C=C/C(C)=C\C(=O)O` (stereo not drawn): the result in [1], in assay [2], in assay [3], in assay [9] and in [5] was inactive.

Take `CC(=O)Nc1c(I)c(C(=O)O)c(I)c(N(C)C(C)=O)c1I`: the outcome in assay [1], in [2], in assay [3], in assay [4], in assay [9] and in [5] was inactive.

For `NS(=O)(=O)c1ccc(NC(=O)CCC(=O)O)cc1`, the outcome in assay [1], in assay [2], in assay [3], in assay [4], in [9] and in [5] was inactive.

Regarding `Cc1cccc2sc(N)nc12`, the outcome in [1], in [2], in assay [3], in assay [4], in assay [9] and in [5] was inactive.

In the case of `NC(=O)CC[C@@H]1NC(=O)[C@H](Cc2ccccc2)NC(=O)[C@H](Cc2ccc(O)cc2)NC(=O)CCSSC[C@@H](C(=O)N2CCC[C@H]2C(=O)N[C@@H](CCCN=C(N)N)C(=O)NCC(N)=O)NC(=O)[C@H](CC(N)=O)NC1=O`, the result in assay [1], in assay [10] and in assay [5] was inactive.

With `Cn1c(N)c(N=O)c(=O)n(C)c1=O`, the compound was called inactive in assay [2], in [3] and in [9].

As to `CN(C)CCN(Cc1cccs1)c1ccccn1`, the outcome in [1], in [10], in assay [4] and in assay [5] was inactive.

What is called AC50 is the midpoint of the concentration-response curve, whichever way the signal moves. For the compound `CC(=O)OCC(=O)[C@@]1(O)CC[C@H]2[C@@H]3CCC4=CC(=O)C=C[C@]4(C)[C@H]3[C@@H](O)C[C@@]21C`, the result (with PGR (gene 5241) [11]; in [12]; with PGR (gene 5241) [14]; in assay [15]) was inactive. Also, the AC50 with PGR (gene 5241) [13] is 2280 nM (active).

Turning to `Cc1cc(C)cc(N)c1`, the outcome in assay [1], in assay [3], in assay [4], in [9] and in assay [5] was inactive.

`CCn1nc(C(=O)O)c(=O)c2cc3c(cc21)OCO3`: the outcome in [1], in [10], in assay [4], in [9] and in [5] was inactive.
